Data from PubChem BioAssay (NCATS).
Inconclusive results are not listed. The source made the active and inactive calls. Unless noted, calls follow the shape of the dose curve; as a rule, active = well fitted curve in the direction sought with a large enough effect; inconclusive = small, poorly fitted or top-dose-only effect, or another doubt; inactive = no such curve, though single readings can be large; an effect the other way counts as inactive or inconclusive.

Key:
[1] = molecular target: Guanine nucleotide-binding protein G(i) subunit alpha-1 (Homo sapiens) (UniProt P63096); assay: qHTS Assay for Inhibitors of RGS12 GoLoco Motif Activity (Green Fluorophore) (AID 879);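 also: negative values mean loss of peptide binding seen as reduced polarization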
How it was run: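 Fluorescence polarization assay: 50 nM Gαi1 with 10 nM FITC-labeled RGS12 GoLoco peptide in 10 mM Tris pH 7.5, 150 mM NaCl, 0.1 mM GDP, 0.05% NP40, 10 min at room temperature with compound.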

[2] = qHTS Assay for Identification of Small Molecule Antagonists for NFkB Signaling Pathway (AID 895; active = well fitted inhibition curve with a large enough effect in the signal ratio, with a control signal flat, not every such curve was filed as active; the % refers to the signal ratio)
How it was run: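 Beta-lactamase reporter read-out (460 and 530 nm emission ratio, 405 nm excitation, 2 hrs substrate loading RT) after 5 hr stimulation with 10 pM TNF alpha in compound-treated NFkB-bla ME-180 cells in low-serum medium.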

[3] = molecular target: Pyruvate kinase (Leishmania mexicana) (UniProt Q27686); assay: qHTS Validation Assay for Inhibitors of Leishmania Mexicana Pyruvate Kinase (AID 945); also: potency is read from the fitted curve at half-maximal effect
How it was run: (§1)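 Read-out: luminescence from PKLight stop/detection reagent, data normalized to DMSO. Reaction: 0.2 nM E451W LmPYK, 0.5 mM PEP, 0.1 mM ADP, pH 7.2, 1 h room temperature.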

[4] = molecular target: Pyruvate kinase PKM (Homo sapiens) (UniProt P14618); assay: qHTS Assay for Activators of Human Muscle Pyruvate Kinase (AID 954; active = well fitted curve in the direction sought with a large enough effect, not every such curve was filed as active)
How it was run: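 Purified human PKM2 (0.1 nM) with 0.5 mM PEP (Km) and 0.1 mM ADP in 50 mM imidazole pH 7.2, KCl, MgCl2, 1 h at room temperature; ATP formed read by coupled luciferase luminescence. Normalized to no-enzyme/110 uM thiadiazolimine inhibition; 0.3 nM enzyme column for activation.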

[5] = molecular target: Pyruvate kinase PKM (Homo sapiens) (UniProt P14618); assay: qHTS Assay for Inhibitors of Human Muscle Pyruvate Kinase (AID 958); details: purified human PKM enzyme activity
How it was run: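 ATP production by PKM2 detected via luciferase luminescence after 1 h room-temperature reaction (0.1 nM enzyme, PEP at Km 0.5 mM, ADP 0.1 mM, pH 7.2 imidazole buffer). Inhibition scaled to no-enzyme control; activation referenced to 0.3 nM enzyme wells.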

[6] = molecular target: Pyruvate kinase (Leishmania mexicana) (UniProt Q27686); assay: qHTS Validation Assay for Activators of Leishmania Mexicana Pyruvate Kinase (AID 959)
How it was run: as §1

[7] = molecular target: Alpha-galactosidase A (Homo sapiens) (UniProt P06280); assay: Counterscreen for Glucocerebrosidase Inhibitors: qHTS Assay for Human alpha-Galactosidase at pH 4.5 (AID 992)
How it was run: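 Human enzyme (2 nM) with 80 uM 4-methylumbelliferyl alpha-D-galactopyranoside in 50 mM citric acid, 0.005% Tween-20, pH 4.5, 20 min at room temperature. Compounds 0.7 nM–77 uM; fluorescence Ex 365/Em 440 after pH 10 stop; AC50 from Hill fits.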

[8] = molecular target: DNA dC->dU-editing enzyme APOBEC-3G (Homo sapiens) (UniProt Q9HC16); assay: qHTS for inhibitors of Vif-A3G interactions: Validation (AID 588379)
How it was run: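 HeLa cells stably expressing Vif and A3G-eYFP, 700 cells/well, incubated overnight at 37 deg C, then exposed to compound overnight at 37 deg C. Inhibition of Vif-mediated degradation read as increased yellow fluorescence (Ex 488/Em 500-530) by laser-scanning cytometry.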

[9] = S16 Schwann cell viability assay (CellTiter-Glo assay) (AID 624031);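 also: cellular ATP luminescence as a viability measure; nearly all actives have a fitted effect of over 70% in size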
How it was run: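 This viability control uses native rat S16 Schwann cells grown in DMEM plus 10% FBS. After a 24 h compound treatment at 37 °C, CellTiter-Glo luminescence reports ATP content, scaled against DMSO-treated and cell-free wells.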

[10] = S16 Schwann cell PMP22 intronic element firefly luciferase assay (AID 624032); also: nearly all actives have a fitted effect of over 30% in size
How it was run: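 Luciferase reporter of PMP22 intronic-element expression in stably transfected S16 rat Schwann cells, read by ONE-Glo luminescence after 24 h compound exposure at 37 C. Activity scaled between DMSO (0%) and positive-control PTC124; concentration-effect curves quality-classified.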

CP260 = assay: qHTS profiling for inhibitors of Plasmodium falciparum proliferation (AID 504749); also: nearly all actives have a fitted effect of over 60% in size; details: P. falciparum in erythrocytes, SYBR Green DNA, 72 h; series mostly up to 28.7 µM
How it was run: (§2)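 Infected RBCs, 0.3% parasitemia/2.5% Hct final; cpd 72 h, 37 C, 5% CO2; lysis buffer with saponin/triton/SYBR Green I, o/n RT dark; FI 485/535; norm. to artemisinin (0.29 uM) and DMSO.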

CP297 = assay: as above; details: P. falciparum in erythrocytes, SYBR Green DNA, 72 h; series mostly up to 28.7 µM
How it was run: as §2

CP315 = assay: as above; details: P. falciparum in erythrocytes, SYBR Green DNA, 72 h; series mostly up to 28.7 µM
How it was run: as §2

JCK = assay: as above; details: P. falciparum in erythrocytes, SYBR Green DNA, 72 h; series mostly up to 28.7 µM
How it was run: as §2

Measured: Potency

Chain of Pyruvate kinase (Leishmania mexicana) (Q27686 2-499 E452W): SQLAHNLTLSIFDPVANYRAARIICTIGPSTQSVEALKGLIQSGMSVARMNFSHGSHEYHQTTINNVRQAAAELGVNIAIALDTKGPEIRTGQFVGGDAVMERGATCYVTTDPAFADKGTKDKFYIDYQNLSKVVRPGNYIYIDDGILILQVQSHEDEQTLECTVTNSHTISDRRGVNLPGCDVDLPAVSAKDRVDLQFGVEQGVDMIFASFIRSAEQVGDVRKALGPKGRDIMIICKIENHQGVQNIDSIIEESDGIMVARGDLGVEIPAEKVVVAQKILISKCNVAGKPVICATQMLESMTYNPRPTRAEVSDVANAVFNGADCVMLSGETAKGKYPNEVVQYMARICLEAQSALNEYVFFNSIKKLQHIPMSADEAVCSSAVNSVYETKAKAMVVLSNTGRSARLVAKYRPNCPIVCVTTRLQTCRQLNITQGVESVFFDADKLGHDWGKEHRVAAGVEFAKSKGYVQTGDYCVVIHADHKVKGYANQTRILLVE
Chain of Pyruvate kinase PKM (Homo sapiens) (P14618 whole entry, looked up): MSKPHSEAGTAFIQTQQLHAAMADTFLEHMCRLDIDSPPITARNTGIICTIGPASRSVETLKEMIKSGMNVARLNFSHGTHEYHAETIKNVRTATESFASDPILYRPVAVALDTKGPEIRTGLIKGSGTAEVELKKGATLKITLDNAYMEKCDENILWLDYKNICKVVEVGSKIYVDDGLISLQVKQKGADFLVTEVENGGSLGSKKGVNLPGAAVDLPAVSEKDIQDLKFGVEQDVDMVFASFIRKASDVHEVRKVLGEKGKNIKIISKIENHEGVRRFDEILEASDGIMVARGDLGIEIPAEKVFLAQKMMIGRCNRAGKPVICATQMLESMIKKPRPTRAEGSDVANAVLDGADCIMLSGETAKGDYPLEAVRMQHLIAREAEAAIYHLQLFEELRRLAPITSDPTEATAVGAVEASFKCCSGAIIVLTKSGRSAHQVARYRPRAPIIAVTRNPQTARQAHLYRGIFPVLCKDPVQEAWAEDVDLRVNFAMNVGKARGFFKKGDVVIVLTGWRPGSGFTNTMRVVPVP
Chain of Guanine nucleotide-binding protein G(i) subunit alpha-1 (Homo sapiens) (P63096 whole entry, looked up): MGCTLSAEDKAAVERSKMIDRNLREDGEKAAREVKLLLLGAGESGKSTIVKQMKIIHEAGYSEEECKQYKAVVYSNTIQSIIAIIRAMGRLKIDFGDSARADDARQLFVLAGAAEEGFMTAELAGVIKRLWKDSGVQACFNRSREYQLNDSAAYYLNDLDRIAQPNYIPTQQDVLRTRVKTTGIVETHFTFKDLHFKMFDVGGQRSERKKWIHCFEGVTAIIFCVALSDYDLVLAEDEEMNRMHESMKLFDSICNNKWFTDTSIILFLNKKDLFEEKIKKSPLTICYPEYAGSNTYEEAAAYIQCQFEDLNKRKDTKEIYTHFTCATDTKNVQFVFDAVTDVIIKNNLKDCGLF
Chain of DNA dC->dU-editing enzyme APOBEC-3G (Homo sapiens) (Q9HC16 whole entry, looked up): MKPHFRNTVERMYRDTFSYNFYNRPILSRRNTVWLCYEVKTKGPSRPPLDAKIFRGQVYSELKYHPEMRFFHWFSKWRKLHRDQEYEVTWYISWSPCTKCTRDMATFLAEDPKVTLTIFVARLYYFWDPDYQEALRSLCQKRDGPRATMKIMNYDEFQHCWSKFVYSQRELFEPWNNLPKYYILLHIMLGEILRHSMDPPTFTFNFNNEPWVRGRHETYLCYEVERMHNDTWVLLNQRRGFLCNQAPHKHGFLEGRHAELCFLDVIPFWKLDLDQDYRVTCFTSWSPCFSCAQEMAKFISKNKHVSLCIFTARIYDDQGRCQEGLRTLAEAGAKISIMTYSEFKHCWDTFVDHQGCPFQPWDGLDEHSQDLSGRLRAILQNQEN
Chain of Alpha-galactosidase A (Homo sapiens) (P06280 whole entry, looked up): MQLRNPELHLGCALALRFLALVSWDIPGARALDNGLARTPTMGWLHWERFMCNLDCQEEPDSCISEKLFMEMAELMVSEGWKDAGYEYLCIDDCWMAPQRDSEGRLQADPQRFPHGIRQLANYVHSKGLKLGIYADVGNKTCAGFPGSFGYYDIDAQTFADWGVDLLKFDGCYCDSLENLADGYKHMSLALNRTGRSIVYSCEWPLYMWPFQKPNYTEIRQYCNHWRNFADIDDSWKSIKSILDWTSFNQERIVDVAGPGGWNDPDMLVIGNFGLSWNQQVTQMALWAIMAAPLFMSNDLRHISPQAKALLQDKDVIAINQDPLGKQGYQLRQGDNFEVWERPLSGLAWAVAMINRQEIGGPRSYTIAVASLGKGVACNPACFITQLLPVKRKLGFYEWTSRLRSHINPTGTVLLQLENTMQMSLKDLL

Oc1ccc(/C=C\c2cc(O)cc(O)c2)cc1
active: [3] 2.51 µM | [5] 3.16 µM
inactive: all other assays above
